These results are taken from PubChem BioAssay (Tox21).

Records with an inconclusive call do not appear. Values without a mark were called inactive. Activity calls are given as the source filed them. The call rests on the fitted dose curve; in most records, active means well fitted curve in the direction sought with a large enough effect in the repeat runs; inconclusive means weak or mixed curves; inactive means no such curve, though single readings can be large; an effect the other way counts as inactive or inconclusive.

Assay [1] is described as follows: A CellTox Green Cytotoxicity Assay to monitor cytotoxicity in HEK293 cells - 40 hour (AID 1224871). Further: nearly all actives have a fitted effect of over 45% in size. Further: potency means the concentration at half of the fitted maximal effect. Particulars: CellTox Green fluorescence; series mostly up to 76.8 µM. The essentials: (§1)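 Each value comes from one timepoint of a single continuous run in which HEK293 cells with CellTox Green were exposed to compound for up to 40 h at 37 C, dye fluorescence rising with cell death.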

Assay [2] in a line: qHTS RealTime-Glo MT Cell Viability Assay in HEK293 cells - 16 hour (AID 1224872). Further: nearly all actives have a fitted effect of over 50% in size. Further: potency means the concentration at half of the fitted maximal effect. The following applies: RealTime-Glo luminescence; series mostly up to 76.8 µM. The essentials: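 HEK293 cells seeded with NanoLuc/prosubstrate reagent, rested 5 h at 37 C, then dosed and kept at 37 C up to 40 h. Nonlytic real-time luminescence from viable cells read at 0, 8, 16, 24, 32 and 40 h.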

Assay [3] can be described thus: qHTS RealTime-Glo MT Cell Viability Assay in HepG2 cells - 8 hour (AID 1224873). Further: nearly all actives have a fitted effect of over 55% in size. Further: potency means the concentration at half of the fitted maximal effect. Particulars: RealTime-Glo luminescence; series mostly up to 76.8 µM. The essentials: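 HepG2 cells mixed with RealTime-Glo MT reagents (NanoLuc plus cell-permeant prosubstrate) were seeded at 600 cells/well, incubated 5 h at 37 C/5% CO2, then pinned with compounds in DMSO; nonlytic luminescence tracked viability during 40 h treatment.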

A short description of assay [4]: A CellTox Green Cytotoxicity Assay to monitor cytotoxicity in HEK293 cells - 24 hour (AID 1224875). Further: nearly all actives have a fitted effect of over 45% in size. The following applies: CellTox Green fluorescence; series mostly up to 76.8 µM. The essentials:
as §1

Assay [5] can be described thus: A CellTox Green Cytotoxicity Assay to monitor cytotoxicity in HepG2 cells - 16 hour (AID 1224876). Further: nearly all actives have a fitted effect of over 45% in size. Further: potency means the concentration at half of the fitted maximal effect. The following applies: CellTox Green fluorescence; series mostly up to 76.8 µM. The essentials: (§2)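 Continuous culture of HepG2 cells with a membrane-impermeant DNA dye; rising fluorescence marks dead cells. Compound exposure lasted up to 40 h at 37 C, with reads every 8 h from 0 h.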

The nature of assay [6]: qHTS RealTime-Glo MT Cell Viability Assay in HepG2 cells - 32 hour (AID 1224877). Further: nearly all actives have a fitted effect of over 55% in size. The following applies: RealTime-Glo luminescence; series mostly up to 76.8 µM. The essentials: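 HepG2 cells (600/well) were dispensed with RealTime-Glo reagents, incubated 5 h at 37 °C, then treated with compounds in DMSO for up to 40 h. Nonlytic NanoLuc luminescence reflecting viable cells was read at each stated time point.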
Background: Quantitative high-throughput screening tests each substance at several concentrations.

The nature of assay [7]: A CellTox Green Cytotoxicity Assay to monitor cytotoxicity in HepG2 cells - 24 hour (AID 1224878). Further: nearly all actives have a fitted effect of over 45% in size. Further: potency means the concentration at half of the fitted maximal effect. The following applies: CellTox Green fluorescence; series mostly up to 76.8 µM. A digest of the protocol:
as §2

The nature of assay [8]: A CellTox Green Cytotoxicity Assay to monitor cytotoxicity in HepG2 cells - 40 hour (AID 1224879). Further: nearly all actives have a fitted effect of over 40% in size. Further: potency means the concentration at half of the fitted maximal effect. The following applies: CellTox Green fluorescence; series mostly up to 76.8 µM. The essentials: as §2
Assay [9] in a line: qHTS RealTime-Glo MT Cell Viability Assay in HEK293 cells - 40 hour (AID 1224874). Further: nearly all actives have a fitted effect of over 50% in size. Further: potency means the concentration at half of the fitted maximal effect. The following applies: RealTime-Glo luminescence; max response: hits give low values. The essentials: (§3)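 qHTS format; HEK293 cells with NanoLuc/prosubstrate reagent, 37 C/5% CO2 for 5 h pre-dosing; compounds 23 nL in DMSO; luminescence at each time point reflects viable cells.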
The nature of assay [10]: qHTS RealTime-Glo MT Cell Viability Assay in HEK293 cells - 0 hour (AID 1224880). The following applies: RealTime-Glo luminescence; series mostly up to 76.8 µM. A digest of the protocol:
as §3
On the % scale 0 is the no-effect control and ±100 the full control effect.

For `Cc1ncsc1CCCl`, the Potency result in [1], in assay [2], in [3], in [4], in [5] and in assay [6] was “inactive” each time. The Potency entry in [7] and in assay [8] was “inactive” in each case.
On to `O=c1oc2ccccc2c(O)c1C1CCCc2ccccc21` (stereo not drawn), for which the Potency entry in [1], in assay [2], in assay [3], in assay [5], in assay [6] and in [7] was “inactive” in each case. Also, the Potency entry in [8] was “inactive”. In addition, the max response in [9] was 14.6%. The outcome in [10] was inactive.
For `N#CC(CCc1ccc(Cl)cc1)(Cn1cncn1)c1ccccc1` (stereo not drawn), the Potency in assay [1] is 49 µM (active); in [2], 21.9 µM (active); in assay [3], 38.9 µM (active); in [9] it was 17.4 µM (active); in assay [5], 21.9 µM (active); in [7], 21.9 µM (active). Moreover, in assay [8], the Potency is 24.5 µM (active). Besides, the result in assay [10] was inactive.
Take `CC1(C)CON(Cc2ccccc2Cl)C1=O`: the Potency entry in [1], in assay [2], in [3], in assay [5] and in [7] was “inactive” in each case. In [9], the max response is -0.432%. Besides, the compound was classed as inactive in assay [10].
With `CCCCCCBr`, the Potency entry in assay [1], in [2], in assay [3], in assay [5], in assay [7] and in [8] was “inactive” throughout. For the same compound, the max response in assay [9] was 13.7%. The outcome in assay [10] was inactive.
`CC(C)(C)NCC(O)c1cc(Cl)c(N)c(Cl)c1` (stereo not drawn): the Potency result in [1], in assay [2], in assay [3], in assay [5], in assay [6] and in [7] was “inactive” in each case. Besides, the Potency entry in assay [8] was “inactive”. Further, the max response in [9] was 2.03%. In addition, the compound was classed as inactive in assay [10].
In the case of `CCN(CC)C(=O)[C@@H]1C=C2c3cccc4[nH]cc(c34)C[C@H]2N(C)C1`, the Potency result in assay [1], in [2], in assay [3], in assay [4], in assay [5] and in assay [6] was “inactive” throughout. Besides, the Potency result in [7] and in assay [8] was “inactive” each time. Moreover, the compound was classed as inactive in assay [10].
In the case of `CCS(=O)(=O)C(C)(C)S(=O)(=O)CC`, the Potency result in assay [1], in [2], in [3], in assay [5], in assay [6] and in assay [7] was “inactive” each time. The Potency entry in [8] was “inactive”. Moreover, in assay [9], the max response was 3.47%. For the same compound, the result in [10] was inactive.
Consider `O=C(CCN1CC1)OCC(CO)(COC(=O)CCN1CC1)COC(=O)CCN1CC1`, for which the Potency result in assay [1], in [2], in assay [3], in assay [5], in [6] and in [7] was “inactive” in each case. Also, the Potency entry in assay [8] is “inactive”. Further, in assay [9], the max response is 0.103%. In addition, the result in assay [10] was inactive.
Turning to `O=C(N[C@H]1CN2CCC1CC2)c1cc2ccoc2cn1`, the Potency entry in [1], in assay [2], in assay [3], in [5] and in assay [6] was “inactive” in each case. Moreover, the max response in assay [9] was 8.57%. The result in assay [10] was inactive.
On to `Cc1nc(N)nc(N)n1`, for which the Potency result in assay [1], in [2], in [3], in assay [5], in [6] and in [7] was “inactive” in each case. Moreover, in assay [8], the Potency entry was “inactive”. The max response in [9] is -3.78%. For the same compound, the compound was called inactive in [10].
Turning to `ClCC(Cl)Cl`, the Potency result in assay [1], in assay [2], in assay [3], in assay [4], in assay [5] and in assay [6] was “inactive” in each case. Further, the Potency result in assay [7] and in assay [8] was “inactive” in each case. Also, the compound was classed as inactive in assay [10].
Take `N#Cc1ccncc1`: the Potency entry in assay [1], in assay [2], in assay [3], in assay [5], in [6] and in assay [7] was “inactive” in each case. Further, the Potency result in assay [8] was “inactive”. For the same compound, the max response in assay [9] was 11.4%. In [10], the result was inactive.
For the compound `C[C@]12CC[C@H]3[C@@H](CCC4=CC(=O)CC[C@@]43C)[C@@H]1CC[C@@H]2C(=O)O`, the Potency entry in [1], in [2], in assay [3], in assay [5], in assay [6] and in assay [8] was “inactive” each time. The max response in assay [9] is 2.42%. In addition, the result in assay [10] was inactive.
For `CCC1(c2ccccc2)C(=O)NC(=O)NC1=O`, the Potency result in assay [1], in assay [2], in assay [3], in assay [5], in [6] and in assay [7] was “inactive” each time. In addition, in [8], the Potency entry was “inactive”. Moreover, in assay [9], the max response is 17.3%. Besides, the compound was called inactive in [10].
As for `CCCSC(=O)N(CCC)CCC`, the Potency result in [1], in assay [2], in assay [3], in [4], in [5] and in assay [6] was “inactive” each time. Besides, the Potency entry in assay [7] and in [8] was “inactive” throughout. Moreover, in assay [10], the outcome was inactive.
Consider `ClC(Br)Br`, for which the Potency result in [1], in assay [2], in assay [3], in [4], in [5] and in assay [6] was “inactive” in each case. Further, the Potency result in [7] and in [8] was “inactive” throughout.
For `CCCCOC(=O)c1ccccc1N`, the Potency in [1] and in assay [7] was 49.3 µM (active) each time. Also, the Potency result in assay [2], in assay [3], in assay [5] and in [6] was “inactive” each time. Moreover, the max response in [9] is 0.429%. In addition, the compound was classed as inactive in [10].
Turning to `COC(=O)c1c(C(F)F)nc(C(F)(F)F)c(C2=NCCS2)c1CC(C)C`, the Potency result in assay [1], in assay [2], in assay [3], in [5], in assay [6] and in [7] was “inactive” in each case. In addition, the Potency entry in assay [8] is “inactive”. In addition, the max response in assay [9] was -16.3%. Also, the compound was called inactive in assay [10].
Regarding `NC1=NC(=O)C(c2ccccc2)O1` (stereo not drawn), the Potency result in assay [1], in assay [2], in assay [3], in assay [5], in assay [7] and in assay [8] was “inactive” in each case. In addition, the max response in [9] is 1.11%. Moreover, in assay [10], the result was inactive.
`CNC(=O)O/N=C(\C)SC`: the Potency entry in assay [1], in assay [2], in assay [3], in assay [6], in [7] and in assay [8] was “inactive” in each case. Besides, in assay [9], the max response was 14.5%. Also, in assay [5], the Potency was 0.219 µM (active). Further, the compound was called inactive in [10].
As for `COC(=O)COc1ccc(Cl)cc1Cl`, the Potency result in assay [1], in [2], in [3], in assay [5], in [6] and in assay [7] was “inactive” in each case. In [8], the Potency entry is “inactive”. Also, the max response in [9] is 0.13%. The compound was called inactive in [10].
For the compound `OCCBr`, the Potency result in [1], in assay [2], in [3], in [4], in assay [5] and in [6] was “inactive” each time. For the same compound, the Potency entry in assay [7] and in assay [8] was “inactive” each time. In addition, the compound was classed as inactive in assay [10].
On to `CC(C)CC(N(C)C)C1(c2ccc(Cl)cc2)CCC1` (stereo not drawn), for which, in assay [1], the Potency was 23.9 µM (active). The Potency result in [2], in assay [3] and in assay [6] was “inactive” throughout. Moreover, the max response in assay [9] was -6.91%. Moreover, the result in assay [10] was inactive.
Consider `CNC(=O)Oc1ccc(N(C)C)c(C)c1`, for which the Potency result in assay [1], in assay [2], in [3], in assay [4], in [5] and in [6] was “inactive” each time. Besides, the Potency entry in [7] and in assay [8] was “inactive” each time. For the same compound, the compound was classed as inactive in [10].
Turning to `COC(=O)C(c1ccccc1)C1CCCCN1` (stereo not drawn), the Potency result in [1], in assay [2], in [3], in assay [5] and in [7] was “inactive” each time. The max response in assay [9] is 2.03%. In addition, the outcome in assay [10] was inactive.
In the case of `Cc1cnc[nH]1`, the Potency entry in assay [1], in assay [2], in assay [3], in [5], in [7] and in [8] was “inactive” in each case. In assay [9], the max response is -2.47%. In addition, in [10], the compound was called inactive.
On to `CCCCOP(=O)(O)OCCCC`, for which the Potency entry in [1], in assay [2], in [3], in [4], in assay [5] and in [6] was “inactive” in each case. Besides, the Potency entry in assay [7] and in assay [8] was “inactive” throughout. For the same compound, the outcome in assay [10] was inactive.
On to `CC(C)[N+](=O)[O-]`, for which the Potency entry in assay [1], in assay [2], in assay [3], in assay [4], in [5] and in [6] was “inactive” in each case. Moreover, the Potency result in assay [7] and in assay [8] was “inactive” in each case. The call in assay [10] was inactive.
Take `C[N+](=O)[O-]`: the Potency result in [1], in assay [2], in assay [3], in assay [5] and in assay [6] was “inactive” each time. Moreover, the max response in assay [9] is 18.3%. The compound was called inactive in [10].
Take `C=CCC1=C(C)[C@@H](OC(=O)[C@@H]2[C@@H](C=C(C)C)C2(C)C)CC1=O`: the Potency in assay [2] was 11 µM (active); in assay [9], 21.9 µM (active); in assay [8], 49 µM (active). The Potency result in assay [3], in assay [5] and in assay [6] was “inactive” throughout. Further, the compound was called inactive in assay [10].
